Sampled rows, rich in hits. Any-hit rate of the full collection: about 21%.
NS1 function inh – influenza NS1 inhibition | Potency, µM (doses to about 46.1 µM), without a hit: at the highest dose activity, positive = more growth | actives 0.4% (n = 270,000) | AID 2326; calls by dose curve; note: potency is the fitted concentration of half-maximal effect; actives are rising curves; nearly all actives have a fitted effect of over 50% in size
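Growth recovery, yeast-based: influenza A NS1 expressed in S. cerevisiae causes slow growth, and suppressors are detected by OD600. The parent strain without NS1 is used as positive control.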
Pf growth 96h – P. falciparum growth inhibition at 96 hour, primary screen for plastid delayed-death inhibitors; P. falciparum luciferase reporter growth, 96 h; Potency, µM (top dose mostly 28.7 µM), for the others: at the top dose activity change, negative = inhibition, most hits filed as inhibitors; actives 6.9% (n = 320,000); note: potency is the fitted concentration of half-maximal effect; % is set by controls: 0 for no effect and ±100 for the full control effect
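Compounds incubated with erythrocytes infected by luciferase-expressing P. falciparum (2% hematocrit, 0.05% parasitemia final) for 96 hours, 37 C in 5% CO2. Growth inhibition scored as decreased luciferase luminescence.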
Pf growth 48h – P. falciparum growth inhibition at 48 hours (one generation); actives 5.9% (n = 310,000); Potency, µM (titrated, usually from 28.7 µM), without a hit: at the highest dose activity change, negative = inhibition, hits mostly inhibitors; P. falciparum luciferase growth in erythrocytes, 48 h; note: potency is the fitted concentration of half-maximal effect; % is set by controls: 0 for no effect and ±100 for the full control effect
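Firefly luciferase activity from engineered P. falciparum reports growth; inhibitors lower the luminescent signal. Cultures contained 2% hematocrit erythrocytes at 0.1% final parasitemia.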
Cycloheximide cs – counter-screen for Shiga toxin inhibitors: cycloheximide protein synthesis inhibition | cell reporter, cycloheximide protein synthesis inhibition counterscreen | max response, % | actives 12% (n = 300,000); in the data active = max response mostly above about 13%, no sharp cut-off; inactive = mostly below about 14%; note: read at 38.3 µM for the half of the compounds with a filed dose; 0% is about no effect
Shiga inhibitor – inhibitors of Shiga toxin in Vero cells; Vero cells, Shiga toxin protein synthesis inhibition reporter; inhibition, % at 38.7 µM; actives 9.2% (n = 290,000); in the data active = inhibition mostly above about 28%, no sharp cut-off; inactive = mostly below about 43%; note: 0% is about no effect
Sm TGR inh – S. mansoni TGR enzyme inhibition | Q962Y6 | purified TGR, DTNB reduction, TNB absorbance 405 nm | Potency, µM (doses to about 114 µM), for inactives: at the top dose activity change, negative = inhibition, hits mostly inhibitors | actives 3% (n = 360,000) | AID 485364; note: potency is the fitted concentration of half-maximal effect; % is set by controls: 0 for no effect and ±100 for the full control effect; nearly all actives have a fitted effect of over 60% in size
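TGR 20 nM + NADPH 100 uM (dispensed conc.), cpd preinc 15 min RT; start with NADPH (500 uM addition) then DTNB (15 mM addition). Kinetic TNB absorbance, 405 nm filter. Four-parameter Hill fit across titration.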
* marks the source's active call; other numbers are inactive results. Unless noted, calls come from the whole dose curve; as a rule, active = well fitted curve in the direction sought with a large enough effect; inconclusive = small, poorly fitted or top-dose-only effect, or another doubt; inactive = no such curve, though single readings can be large; an effect the other way counts as inactive or inconclusive.

For CCOc1ccc(NC(=O)CNC(=O)c2ccco2)cc1 the results were NS1 function inh 1.6%, Pf growth 96h inconclusive, Pf growth 48h 32.6%, Cycloheximide cs 18.0*, Shiga inhibitor 16.2 and Sm TGR inh -16.3%.
CC(C)c1nnc(NC(=O)C2CCCN2C(=O)Nc2cccc(Cl)c2)s1 (stereo not drawn) was read as NS1 function inh 9.1%, Pf growth 96h 0.1%, Pf growth 48h 38.7%, Cycloheximide cs -3.0, Shiga inhibitor -2.0 and Sm TGR inh -6.8%.
For O=C(/C=C/c1cccc([N+](=O)[O-])c1)c1ccc2c(c1)OCCO2 the results were NS1 function inh -8.3%, Pf growth 96h inconclusive, Pf growth 48h -18.5%, Cycloheximide cs -1.3, Shiga inhibitor -5.7 and Sm TGR inh -2.8%.
`Cc1ccc(C(=O)COC(=O)C2C3C=CC(C3)C2C(=O)OCC(=O)c2ccc(C)c(C)c2)cc1C` (stereo not drawn) gave NS1 function inh 7.8%, Pf growth 96h 1.17µM*, Pf growth 48h inconclusive, Cycloheximide cs 0.9, Shiga inhibitor -19.9 and Sm TGR inh 8.0%.
`Cc1scc(C(=O)N/N=C/c2ccc([N+](=O)[O-])o2)c1C` gave NS1 function inh -21.2%, Pf growth 96h 1.65µM*, Pf growth 48h 4.15µM*, Cycloheximide cs 0.1, Shiga inhibitor 5.6 and Sm TGR inh -28.7%.
For Cc1ccc(OCCCC(=O)Nc2ccc(Cl)c(S(=O)(=O)N3CCOCC3)c2)cc1 the results were Pf growth 96h 10.4µM*, Pf growth 48h inconclusive and Sm TGR inh -2.4%.
Cc1ccccc1C(=O)NC(=S)Nc1ccc2[nH]c(=O)[nH]c2c1 was read as Pf growth 96h -21.8%, Pf growth 48h 6.2%, Cycloheximide cs -1.4, Shiga inhibitor -7.2 and Sm TGR inh inconclusive.
`Cc1ccc(NC(=O)N2CCC(NC(=O)C(C)(C)C)CC2)cc1` gave NS1 function inh 18.3%, Pf growth 96h 6.2%, Pf growth 48h 0.0%, Cycloheximide cs 16.7*, Shiga inhibitor 10.5 and Sm TGR inh 11.7%.
Screening CCCn1c(N2CCN(CC(=O)c3c(C)n(C)c4ccccc34)CC2)nc2c1c(=O)[nH]c(=O)n2C returned NS1 function inh 5.0%, Pf growth 96h 134.1%, Pf growth 48h 0.0828µM*, Cycloheximide cs -4.6, Shiga inhibitor -19.4 and Sm TGR inh -14.1%.
For O=C(CN1CCOCC1)N1CCCc2ccccc21 the results were NS1 function inh 1.8%, Pf growth 96h inconclusive, Pf growth 48h 12.3%, Cycloheximide cs 6.3 and Shiga inhibitor 16.5.
`O=C(Nc1cc(Cl)ccc1Cl)c1noc2c1CCCC2` gave NS1 function inh inconclusive, Pf growth 96h 8.1%, Pf growth 48h 20.6%, Cycloheximide cs 1.5, Shiga inhibitor -1.6 and Sm TGR inh 4.1%.
Screening O=C(CSc1cccc[n+]1[O-])C12CC3CC(CC(C3)C1)C2 returned Pf growth 96h 4.15µM*, Pf growth 48h 0.4%, Cycloheximide cs 4.9, Shiga inhibitor -9.3 and Sm TGR inh 53.3%.
`COc1cc2c(cc1NC(=O)COc1cc(C)ccc1C)oc1ccccc12` gave Sm TGR inh 2.8%.
For CCOC(=O)CC1C(=O)NCCN1S(=O)(=O)c1ccccc1Cl (stereo not drawn) the results were NS1 function inh 7.8%, Pf growth 96h inconclusive, Pf growth 48h 0.0%, Cycloheximide cs -5.5, Shiga inhibitor -4.6 and Sm TGR inh -20.6%.
Cc1cc(C)c2nc(NNC(=O)c3ccc(S(=O)(=O)N4CCCC(C)C4)cc3)sc2c1 (stereo not drawn) was read as NS1 function inh 24.4%, Pf growth 96h 2.33µM*, Pf growth 48h inconclusive, Cycloheximide cs -3.7, Shiga inhibitor -11.0 and Sm TGR inh -12.2%.
For Cc1cc(C)c(S(=O)(=O)Cc2ccccc2)c(=O)[nH]1 the results were NS1 function inh 0.2%, Pf growth 96h inconclusive, Pf growth 48h 0.6%, Cycloheximide cs -1.9, Shiga inhibitor -2.6 and Sm TGR inh 7.4%.
Screening N=C1C(c2ccccc2)=C(O)CN1c1ccccc1 returned NS1 function inh -0.2%, Pf growth 96h -23.8%, Pf growth 48h 1.9%, Cycloheximide cs 1.8, Shiga inhibitor -15.9 and Sm TGR inh -0.9%.

Screening results as filed in PubChem BioAssay.
